Results published in article PMC12136788.
Over roughly 24,000 sequences, “enrichment r” has its median near 0.99; the highest 2% begin near 3.7. Only a sample is shown.

B1: 171526625_171526745_1071_3pUTR_ENSG00000117523_ENST00000495585|human|control|control (ssRNA)
RNA: GGGAGUUCUACAGUCCGACGAUCAGGUUAUAGCUGCAGCUGAAGUAGAGGCUGGAACUGAAGCUGAGACUGAGGCUGAGGCUGAAACUGGAGCUAAGGGUGAGGCUGGAACUGGAGCUGAGGUUGAGGCCAGAACUGGAGCUACAACAGAGGAUUGAGCAUCA
B2: chr13:108516651:108516652:-_ENSMUSG00000032846_ENSMUST00000105097|mus_hu|motif|central (ssRNA)
RNA: GGGAGUUCUACAGUCCGACGAUCAUCAUGCGCCAUUAAGAAGGUCUCUCGGGCUUUGCUGAGGAACUCUAUAAACUCACGGUAGUGCCGAGGACUGAUGUGUGUGAGCCGUGAGUGCGUUGUGUUGAUGUAGGCCCCGAUCGUCAACAGAGGAUUGAGCAUCA
B3: 138058577_138059462_3783_3pUTR_ENSMUSG00000041642_ENSMUST00000075164|mouse|control|control (ssRNA)
RNA: GGGAGUUCUACAGUCCGACGAUCGGCCAGGGACUUGGUGAUGUUCUUGGUAGAGCUGUCCAAUGGGGGUCCUAGGCACUCCGCAGACACGGCCUUCAUCUGUGCGGAUAGCUUGGGCUCACCCUUGAACUUGAAGUCAUCGUGCAACAGAGGAUUGAGCAUCA
B4: chr12:39756943:39756944:-_ENSG00000139116_ENST00000544797|hu_mus|hu_hu_hu_mus_False|28_38 (ssRNA)
RNA: GGGAGUUCUACAGUCCGACGAUCGGUUUGGCUGUUACCCCCAAGGGAAUCCUGCAAGAGUCUUGUCAGCUUAGAGUCUCUGUAAGGGACAUGGGUGGCCCUCUUGCUCUUGUCUCCCAAGGCGCUGAUUACAUUCCCAAGAGCCAACAGAGGAUUGAGCAUCA
B5: chr2:73467608:73467609:+_ENSG00000135624_ENST00000258091|hu_mus|FALSE|FALSE (ssRNA)
RNA: GGGAGUUCUACAGUCCGACGAUCAUCCUGGGACUUGGCUAUGUCCACUAAAGUCUUUGCUGCAGGAUGGACAACAUCGAGGAGUUUCAGAAUUGUGGCCCCAUCAUUAGAUAUUGUUGCUUUGCCUCGGCCAUCCACAAUAAGCAACAGAGGAUUGAGCAUCA
B6: chr2:160604994:160604995:+_ENSG00000136536_ENST00000409591|hu_mus|motif|central (ssRNA)
RNA: GGGAGUUCUACAGUCCGACGAUCUCUUGAAGACUCAUCCCUUCCCUCUCGCCUCCUUCUCGAGAACAAAGGUGUGCAUCGGUUUCGGAGUGAAGAAGACAACCAUGGUCCUGAAUUUCUACCUUCUGAUUCUUGGUUAAAAUUCAACAGAGGAUUGAGCAUCA
B7: chr11:64571133:64571134:-_ENSG00000133895_ENST00000312049|hu_hu|motif|central (ssRNA)
RNA: GGGAGUUCUACAGUCCGACGAUCCUGAAAAAUAAAUCUAUGUACAAAACAGGAAGAGAUCAGGCUCUUGUCACCCACUCCGGACCCUCUGCAGAUUUCCUCCGGGAUGCUCCGAGAUGGGCUGGACCUCUGGGAGGUUCCCAGCAACAGAGGAUUGAGCAUCA
B8: chr10:93459826:93459827:-_ENSMUSG00000036099_ENSMUST00000119818|mus_mus|motif|central (ssRNA)
RNA: GGGAGUUCUACAGUCCGACGAUCUCCCCACACCAGCCAGGAGGACACAAUCCAGCACGUGGGAAACAUGAUGAGCAAACGGAUGAAGGCAAACAGCAGCGAGACAUCCCAAGUGUUCGGGGUUGCCAGGGAGCAGAGCGUUGGCAACAGAGGAUUGAGCAUCA
B9: chr9:95013113:95013114:-_ENSG00000196305_ENST00000443024|hu_hu|hu_hu_hu_mus_False|1_48 (ssRNA)
RNA: GGGAGUUCUACAGUCCGACGAUCCUCAGUCAGAAAGGGCGUGUAAGGGGCCAUCAGUCUGCACAGAGAAAGCAGGACACUGAACAGGGUUUCUAGGGCCAUGACACAGUCUUCCACCCCACUCUCACCCUUUAACCUUCUGCGCAACAGAGGAUUGAGCAUCA
B10: chr16:75661828:75661829:-_ENSG00000065427_ENST00000302445|hu_hu|FALSE|FALSE (ssRNA)
RNA: GGGAGUUCUACAGUCCGACGAUCUAUUAUUUUCUAGACAGAAGUGCCAACUGUUGUGCUUUCCAGUGUAUCAGUGGUUGCUACAUUCUCCUUCUUGUCUUCGGGUUUCAUGGCAGGAAACAGAAGUACUUCCUUGAUGUUGUUCAACAGAGGAUUGAGCAUCA
B11: chr11:29608675:29608676:+_ENSMUSG00000020458_ENSMUST00000102843|mus_mus|motif|central (ssRNA)
RNA: GGGAGUUCUACAGUCCGACGAUCCUCUGUAUCAGAAGGAAGUUUUUCCUCUGCUUCUUUCGUAAGUACUUUGGGUUUAACGGUGUUGCCCAUUUCUAUUUGAGAUUCCAAAGCAGAAACAUUUGGAAGCAAUAAGGGCACCUUCAACAGAGGAUUGAGCAUCA
B12: 136535675_136535795_2550_CDS_ENSMUSG00000030213_ENSMUST00000032335|mouse|control|control (ssRNA)
RNA: GGGAGUUCUACAGUCCGACGAUCCUGAGGCUGAGAGGUCACGGCAACGGGCACAUGCAGGAUCACUGGCAAGGGCUGCAGAGAGAUUGUAGGCUGAGGGGUCCCACUAGGCACCUGAGUAGUGGCAACUACGGUGGCUGUGCUCAACAGAGGAUUGAGCAUCA
B13: chr7:102952668:102952669:+_ENSG00000105819_ENST00000453466|hu_hu|motif|central (ssRNA)
RNA: GGGAGUUCUACAGUCCGACGAUCCUGUUUAAAAUCUGGUAGUUGCUUAAUGGGACCAACAGCAGCAAUAGCUGGACUCCGGUUAUAAAUGUAUUUGGUACAUACUUCUCGAAUUGUCUCAGCAUUCACAGCAUCAAUUCUUGCCAACAGAGGAUUGAGCAUCA
B14: chr2:120799606:120799607:+_ENSG00000115109_ENST00000263713|hu_hu|motif|central (ssRNA)
RNA: GGGAGUUCUACAGUCCGACGAUCGUACAUAAUCUGAUCAAACAACUCUUGUCCUUUGGCUUUUUUUGGCAAGUCCACACGGACAUCAGUACCAUCCAGAAGGGACACCCGACACGUGAUGAUGGACUUAGAAUCUCCAGCUGCCAACAGAGGAUUGAGCAUCA

What follows are binders tested against T1, UNK ZnF1-3 (human, UniProt Q9C0B0 31-174) (assay: nsRBNS (natural sequence RNA bind-n-seq); RBNS binding buffer (assumed for nsRBNS): 25 mM Tris pH 7.5, 150 mM KCl, 3 mM MgCl2, 0.01% Triton X-100, 500 ug/ml BSA, 20 U/ml SUPERase-In, 4 C; UNK is unkempt and MSI1 is Musashi-1; names of the RNAs are library labels; protein concentration not given here; high values mean tight binding).
T1 sequence: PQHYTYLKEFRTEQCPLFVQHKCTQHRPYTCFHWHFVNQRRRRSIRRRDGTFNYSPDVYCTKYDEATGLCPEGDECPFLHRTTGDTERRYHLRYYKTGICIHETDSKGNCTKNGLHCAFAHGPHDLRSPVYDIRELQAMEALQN
For B1, the binding signal was 2.07 enrichment R. In the case of B2, the binding signal is reported as 0.756 enrichment R. B3 was tested, and the binding signal was 0.657 enrichment R. In the case of B4, the binding signal is reported as 0.802 enrichment R. Work on B5 yielded a binding signal of 0.992 enrichment R. In the case of B6, the binding signal is reported as 0.976 enrichment R. With B7 the binding signal was 0.877 enrichment R. With B8 the binding signal was 2.05 enrichment R. Work on B9 yielded a binding signal of 0.937 enrichment R. B10 showed a binding signal of 0.567 enrichment R. B11 gave a binding signal of 0.539 enrichment R. In the case of B12, the binding signal is reported as 1.73 enrichment R. Binder B13 has a binding signal of 1.15 enrichment R. Binder B14 has a binding signal of 0.976 enrichment R.
